Compound activity deposited in PubChem by several laboratories.
Cav3 T inh: inhibitors of human Cav3.2 T-type calcium channel | Cav3.2-expressing cells, Fluo-4 calcium fluorescence FDSS; hits give low values | B-score at 10 µM | hit rate 4% among 100,000;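 active = single-dose well whose peak fluorescence ratio is a statistical outlier from its plate by either plate-standardised score or position-corrected B-score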
CYP2C19 inh: blocks human cytochrome P450 2C19; P33261; CYP2C19 Supersomes, luciferin-H EGE luminescence, 30 min; inhibition, % at 5 µM; hit rate 21% among 96,000;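 active = CYP2C19 inhibition above a set limit at 5 µM in the primary screen, cut at about 50% in these data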;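 also: plate controls were negative control wells for no effect and 2.5 mM tranylcypromine positive control for full effect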
CYP2C9 act: activators of human CYP2C9; recombinant CYP2C9, luciferin-H conversion, luminescence; hits give high values; factor 1 = untreated enzyme, 0 = blocked; activation factor at 5 µM; hit rate 1.4% among 96,000; AID 1024;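 active = activation factor of 2 or more for CYP2C9 at a 5 µM dose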;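 also: 0 = sulfaphenazole-blocked wells and 1 = vehicle-only wells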
Target sequence (P11712 whole entry, looked up): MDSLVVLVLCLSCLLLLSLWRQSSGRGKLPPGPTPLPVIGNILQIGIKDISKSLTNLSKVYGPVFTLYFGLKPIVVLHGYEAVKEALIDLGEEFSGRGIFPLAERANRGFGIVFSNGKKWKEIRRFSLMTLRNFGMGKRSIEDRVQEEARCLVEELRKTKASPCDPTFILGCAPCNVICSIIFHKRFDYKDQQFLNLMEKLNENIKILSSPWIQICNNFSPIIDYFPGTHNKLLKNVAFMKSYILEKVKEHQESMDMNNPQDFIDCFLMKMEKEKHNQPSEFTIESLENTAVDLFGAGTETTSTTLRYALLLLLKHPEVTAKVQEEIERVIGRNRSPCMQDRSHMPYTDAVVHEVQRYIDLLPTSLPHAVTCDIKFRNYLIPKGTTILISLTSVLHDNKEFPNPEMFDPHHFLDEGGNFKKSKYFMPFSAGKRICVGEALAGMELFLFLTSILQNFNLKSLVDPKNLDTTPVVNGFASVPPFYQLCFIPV
CYP2C19 activ: increases human CYP2C19 enzyme activity; activation factor at 5 µM; recombinant CYP2C19, luciferin-H EGE luminescence; hits give high values; 0 = fully inhibited enzyme, 1 = untreated enzyme; 96,000 tested, under 10 active; P33261; AID 1025;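 active = activation factor of at least 2 at 5 µM in the primary screen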;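 also: 0 = wells with 2.5 mM tranylcypromine and 1 = vehicle-only wells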
CYP2C9 inhib: inhibitors of human CYP2C9; CYP2C9 Supersomes, luciferin-H conversion, luminescence; inhibition, % at 5 µM; AID 777; hit rate 20% among 96,000;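 active = blocking of liver enzyme CYP2C9 beyond about 50% at 5 µM, limit read from the data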
Numbers without * were called inactive; . = no result shown. This is a sample that favours compounds with a hit; in the whole collection about 27% have one here.

SMILES	Cav3 T inh	CYP2C19 inh	CYP2C9 act	CYP2C19 activ	CYP2C9 inhib
NC(=O)CC(c1ccccc1)c1ccco1 (stereo not given)	0.12	-9	1	1.1	-1
CCCCN1C(=O)C2ON(c3ccccc3C)C(c3ccco3)C2C1=O (stereo not given)	-2.2	77*	0	0.2	96*
CCOC(=O)c1nnn(-c2nn3nnnc3c3ccccc23)c1C	0.99	-11	0.4	1.1	55*
COc1cccc(CNc2ccc3c(c2)CCC3)c1	-0.37	13	1.1	0.9	-11
CCOC(=O)C1(C)NC(c2ccc(N(C)C)cc2)C2C(=O)N(c3ccc(OC)cc3)C(=O)C21 (stereo not given)	0.7	57*	0.8	0.4	22
CCOC(=O)C1CCCN(c2nnnn2-c2ccccc2)C1 (stereo not given)	0.25	81*	0.6	0.2	39
COCCNC(=O)COC(=O)/C=C/c1c(C)nn(Cc2ccc(Cl)cc2Cl)c1Cl	-1.3	26	0.4	0.7	56*
Cn1c(=O)c2c(nc(CN3CCN(c4ccccc4)CC3)n2Cc2c(F)cccc2Cl)n(C)c1=O	-3.7	27	0.7	0.7	29
O=C(CN1C(=O)c2cccc3cccc(c23)C1=O)N1CCN(Cc2ccc3c(c2)OCO3)CC1	0.14	32	0.5	0.7	55*
C=C(C)COc1ccc(-c2[nH]ncc2-c2ccccc2OC)c(O)c1	-3.4	75*	0.1	0.3	89*
Cc1occc1C(=O)Nc1cccc(C(=O)O)c1	0.00037	71*	0.6	0.3	41
COc1nc(OCCNC(=O)Nc2ccccc2)nc(N(C)C)n1	-1.3	71*	0.5	0.3	46
O=C(Nc1ccc(N2CCN(C(=O)c3ccco3)CC2)c(Cl)c1)c1cc2ccccc2o1	.	71*	0.1	0.3	92*
CN(C)S(=O)(=O)c1cccc(NC(=O)c2cc3ccccc3o2)c1	-0.029	21	0.4	0.8	61*
Cc1csc(=Nc2c(C)n(C)n(-c3ccccc3)c2=O)n1Cc1ccccc1	-0.26	82*	0.6	0.2	42
c1ccc2c(c1)ncn2CCCOc1ccc2c(c1)CCC2	-2.6	40	0.6	0.6	39
COc1ccccc1Nc1ncccc1C(=O)NCc1ccccc1	0.66	15	0.8	0.8	24
COC(=O)Cc1cc(=O)n2[nH]c(C(F)(F)F)nc2n1	0.41	33	0.9	0.7	15
COc1cc(/C=C2/SC(=O)N(Cc3ccccc3)C2=O)ccc1OCc1ccncc1	-0.72	80*	0.2	0.2	82*
Clc1cccc(Cl)c1CSc1cc2c(nn1)-c1ccccc1CC2	-3.9*	9	1.2	0.9	-23
O=C(CN(CC1CCCO1)C(=O)CCC(=O)Nc1nccs1)NCc1ccccc1 (stereo not given)	0.57	.	.	.	.
CCCCNC(=O)CCCCCNS(=O)(=O)c1ccc(OC)cc1	-3.1	16	0.7	0.8	27
CCOC(=O)CSC1=Nc2ccccc2C2=NC(CC(=O)NCc3ccccc3)C(=O)N12 (stereo not given)	1.7	3	0.4	1	57*
O=C(C[n+]1cc2ccccc2c2ccccc21)c1ccccc1	-0.16	55*	0.3	0.4	72*
CCCCOc1ccc(C(=O)N2CC(C)OC(C)C2)cc1 (stereo not given)	0.51	6	1.3	0.9	-31
SMILES	Cav3 T inh	CYP2C19 inh	CYP2C9 act	CYP2C19 activ	CYP2C9 inhib
C=CCn1c(SCc2c(C)noc2C)nc2sc(C)c(C)c2c1=O	-3.3	20	0.4	0.8	56*
CC1CCCCN1C(=O)c1ccc(S(=O)(=O)N2CCCCC2C)cc1 (stereo not given)	2.2	2	0.9	1	9
CCCc1cc(=O)[nH]c(Nc2ccc(O)cc2)n1	1.1	16	1	0.8	-1
C/C(=N/Oc1nc(C)cc(C)n1)c1ccc(Cl)cc1Cl	0.42	6	0.9	0.9	10
Cc1cccc(-c2noc(CSc3ccccc3)n2)c1	0.014	1	0.9	1	9
COc1ccc(/C=N/NC(=O)c2nc(Cl)c(Cl)c(N)c2Cl)cc1COc1ccc(F)cc1F	0.24	46	0.3	0.5	67*
CCn1c(=O)n(CC)c2cc(S(=O)(=O)Nc3c(C)cccc3C)ccc21	-0.98	94*	0.3	0.1	67*
COc1cc(C)nc(-n2nc(C)cc2OC)n1	0.36	.	.	.	.
Cc1nc2c(C)cccn2c1/C(O)=C1\C(=O)C(=O)N(CCN2CCOCC2)C1c1cccs1 (stereo not given)	0.12	32	0.9	0.7	6
O=S(=O)(c1ccc(Oc2ccc(Br)cc2)cc1)N1CCOCC1	-1.6	75*	0.4	0.2	64*
CN(C)C(=O)CCc1nc(-c2ccc(C(C)(C)C)cc2)no1	-0.86	10	0.8	0.9	16
CC1=C(C(=O)OCc2ccccc2)C(c2ccccc2OS(=O)(=O)c2ccc([N+](=O)[O-])cc2)NC(=O)N1CCCC(=O)O (stereo not given)	-0.29	.	.	.	.
COc1ccc(-c2nnn(CC(=O)NCCc3c[nH]c4ccccc34)n2)cc1OC	-1.8	64*	.	0.4	.
Cc1c(C(=O)NCc2ccccc2Cl)oc2c1C(=O)CCC2	0.17	15	0.8	0.8	19
CC(C)(CNC(=O)c1ccc([N+](=O)[O-])c(Cl)c1)CNC(=O)c1ccc([N+](=O)[O-])c(Cl)c1	0.61	43	.	0.6	.
O=C(Oc1cccnc1)c1ccc(Cl)c(Cl)c1	.	-10	1	1.1	-2
COC(=O)[C@@]1(Cc2ccc(OC)cc2)[C@H]2c3cc(C(=O)N4CCCC4)n(CCN4CCNC4=O)c3C[C@H]2CN1C(=O)c1ccccc1	0.83	.	.	.	.
Cc1cccc2cc(C#N)c(NCCNS(=O)(=O)c3ccc4c(c3)OCCO4)nc12	-4.2*	53*	0.4	0.5	57*
O=C(N/C=C/c1ccc(Cl)cc1)NCc1ccc(Cl)cc1	.	42	0.8	0.6	21
N=c1c2c(-c3ccccc3)c(-c3ccccc3)n(Cc3ccco3)c2ncn1Cc1ccccc1	-12*	26	0.8	0.7	19
Cc1cc(C)n(CC(O)Cn2ccc3ccccc32)n1 (stereo not given)	0.46	72*	0.6	0.3	41
CCC(=O)Nc1nc2nc(C)cc(=O)n2[nH]1	.	3	1	1	-3
Cc1ccc(-n2nnnc2SCC(=O)Nc2ccccc2N2CCCCC2)cc1C	-4.1*	80*	0.9	0.2	11
Cc1ccc(CCNC(=O)C2CCCN(S(=O)(=O)c3cccs3)C2)cc1 (stereo not given)	3.2	13	0.3	0.9	72*
S=c1[nH]nc(C2COc3ccccc3O2)o1 (stereo not given)	0.25	6	0.5	0.9	50
O=C(OCc1cc2ccccc2[nH]c1=O)c1ccncc1	-0.92	.	.	.	.
CC1CCN(CCCOc2ccc(OCc3ccccc3)cc2)CC1	-3.4	20	0.9	0.8	10
COC(=O)c1nn(-c2cccc(C(F)(F)F)c2)c(=O)cc1Sc1ccccn1	1.8	56*	0.3	0.4	70*
